High-throughput results deposited in PubChem BioAssay by several laboratories.
The list is not random: actives were taken first. Their share in the collection is about 2.6%.
Gli-Sufu antag: blocks Gli-Sufu signaling in a luciferase reporter. Sufu-KO-LIGHT fibroblasts, Gli luciferase reporter luminescence. inhibition, % at 5 µM. 0.74% of 340,000 active;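 active = inhibition above about 55%, limit read from the data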
697 NFkB inh: inhibitors of the PMA/ionomycin-induced NF-kB reporter in 697 B cells; inhibition, % at 4 µM; 697 B-cell NF-kB luciferase reporter, 16 h; 0.33% of 330,000 active; in the data active = inhibition above about 35%
H9c2 protect: myocardial damage modulation in H9c2 cells. H9c2 cardiomyocytes, H2O2 injury protection, ATPLite, 2 h. AID 588492. protection from H2O2 cell death, % at 20 µM. 0.63% of 360,000 active;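 active = compounds giving at least 50% protection of heart cells from peroxide-induced death in the single-dose screen, raw or plate-pattern-corrected value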
TAG inh: inhibitors of triacylglycerol accumulation; H9c2 cells, Nile Red lipid (TAG) fluorescence; cells loaded with 200 µM oleic acid; inhibition, % at 12.5 µM; 0.66% of 230,000 active;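 active = pattern-corrected inhibition of lipid staining of at least 50% with the nuclear-stain viability signal not falling by more than 50%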
Jurkat NFkB inh: lowers PMA/ionomycin-induced NF-kB signal in Jurkat cells; inhibition, % at 4 µM; PMA/ionomycin-induced NF-kB luciferase reporter, luminescence; AID 435003; 0.53% of 330,000 active; in the data active = inhibition above about 50%
NR2F2 inh: blocks human COUP-TFII nuclear receptor | HEK293T NGFI-A luciferase reporter, luminescence | AID 686940 | P24468 | inhibition, % at 8.6 µM | 0.7% of 370,000 active;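 active = inhibition above a per-plate cutoff, mean inhibition of test wells between control levels plus 3 SD, cut at about 38% in these data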;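 note: cells cotransfected with COUP-TFII expression vector driving the NGFI-A reporter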
Target sequence (P24468 whole entry, looked up): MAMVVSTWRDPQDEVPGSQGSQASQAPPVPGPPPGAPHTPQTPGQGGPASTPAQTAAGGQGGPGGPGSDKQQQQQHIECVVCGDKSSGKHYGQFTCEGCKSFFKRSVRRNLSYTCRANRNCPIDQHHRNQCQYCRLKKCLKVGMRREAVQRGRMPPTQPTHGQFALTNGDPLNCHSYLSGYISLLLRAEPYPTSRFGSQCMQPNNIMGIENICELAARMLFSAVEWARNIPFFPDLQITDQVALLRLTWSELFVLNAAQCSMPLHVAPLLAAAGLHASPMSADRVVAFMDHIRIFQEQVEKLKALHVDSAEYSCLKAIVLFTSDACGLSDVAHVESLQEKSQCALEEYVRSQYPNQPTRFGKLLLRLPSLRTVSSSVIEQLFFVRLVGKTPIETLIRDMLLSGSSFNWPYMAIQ
TAG conf: confirmation of triacylglycerol accumulation inhibitors | shares compounds with TAG inh | H9c2 lipid accumulation, Nile Red fluorescence; cells loaded with 200 µM oleic acid | inhibition, % at 12.5 µM | 71% of 990 active | AID 651629;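 active = mean inhibition across replicates of 40% or more; inactive = mean inhibition below 40%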
Large screens that a line does not name were inactive (follow-up assays come after a bar, where shown); ! = not confirmed by another sample.

CCOC(=O)C1CCCN1C(=O)c1ccc(OC)c(Br)c1 (stereo not drawn)	none
COc1cc2c(cc1OC)C(C)N(C(=O)c1cc3c(C)cc(C)cc3[nH]1)CC2 (stereo not drawn)	TAG inh 54 | TAG conf 59
Cc1nn2c(N3CCN(C)CC3)c3c(nc2c1-c1ccccc1)CCCC3	TAG inh 58 | TAG conf 45
CN(C)CCCN1c2ccc3ccccc3c2Sc2cccc(Cl)c21	none (no result: 697 NFkB inh, Jurkat NFkB inh)
COc1ccc(OCc2nn3c(-c4ccccc4)nnc3s2)cc1	none (no result: Gli-Sufu antag, 697 NFkB inh, H9c2 protect, TAG inh, Jurkat NFkB inh)
CCC(C)(C)C1CCC2(CC1)NC(=O)N(CC(=O)NCCOc1ccccc1)C2=O (stereo not drawn)	none
Cc1cc(C)cc(C(=O)OCC(=O)NCc2cccs2)c1	none (no result: TAG inh)
COc1ccc(NC(=O)Cn2c(=O)n(-c3ccc(CC(=O)NCc4ccco4)cc3)c(=O)c3ccccc32)cc1	TAG inh 65 | TAG conf 54
CC1(C)Cc2nc3sc4c(SCC(=O)NCc5ccco5)ncnc4c3cc2CO1	TAG inh 54 | TAG conf 47
COc1cccc(Cn2cc(COC(=O)N(C)Cc3ccccc3)nn2)c1	none (no result: Gli-Sufu antag, 697 NFkB inh, H9c2 protect, TAG inh, Jurkat NFkB inh)
COc1ccc(-n2cc(CN3CCCC3)c(-c3cccc(F)c3)n2)cc1	TAG inh 80 | TAG conf inactive
Cc1ccccc1CN1CCc2cc([N+](=O)[O-])ccc21	none (no result: TAG inh)
Oc1ccc(C[C@H]2CNC(=S)N2CC2CCCN2C[C@H](Cc2ccc(O)cc2)N2C[C@H](Cc3ccc(O)cc3)N(CC3CCCCCC3)C2=S)cc1 (stereo partly drawn)	TAG inh 76 (no result: 697 NFkB inh, Jurkat NFkB inh) | TAG conf 72
Cc1cccc(-n2ncc3c2CCCC3NC(=O)Cn2cccn2)c1C (stereo not drawn)	none
CC(C)CC(N)c1csc(NC(=O)Nc2ccccc2Cc2ccccc2)n1 (stereo not drawn)	TAG inh 114 (no result: Gli-Sufu antag, 697 NFkB inh, Jurkat NFkB inh) | TAG conf 69
CC(C)C[C@H]1CNC(=S)N1CC1CCCN1C[C@H](CC(C)C)N1C[C@H](CC(C)C)N(CC2CCCCCC2)C1=S (stereo partly drawn)	TAG inh 62 (no result: 697 NFkB inh, Jurkat NFkB inh) | TAG conf 55
CN(C)CCCN1c2ccccc2Sc2ccc3ccccc3c21	TAG inh 50 (no result: 697 NFkB inh, Jurkat NFkB inh) | TAG conf 60
O=C(NCCCNc1ccc([N+](=O)[O-])cc1)C(F)(F)F	none
COc1ccc(C(=O)Nc2ccc(C(=O)Nc3cccc(C)c3)cc2)cc1	TAG inh 56 | TAG conf inactive
Cc1cccc(N2CN(S(=O)(=O)c3cccc([N+](=O)[O-])c3)c3nc4ccccc4nc32)c1	TAG inh 54 | TAG conf inactive
O=C(/C=C(\Nc1cccc(OC(F)F)c1)c1ccccc1)c1ccccc1	none (no result: Gli-Sufu antag, 697 NFkB inh, H9c2 protect, TAG inh, Jurkat NFkB inh)
CCC(=O)OCCCN1C(=O)CCC12CCC(C)CC2 (stereo not drawn)	none (no result: Gli-Sufu antag, 697 NFkB inh, H9c2 protect, TAG inh, Jurkat NFkB inh)
COc1cccc2sc(Nc3nc(-c4cc5ccccc5oc4=O)cs3)nc12	TAG inh 58 (no result: 697 NFkB inh, Jurkat NFkB inh) | TAG conf 87
CCC(C)N(C(=O)c1oc(=O)c2ccccc2c1-c1ccc(C)cc1)C(C)CC (stereo not drawn)	none (no result: Gli-Sufu antag, 697 NFkB inh, H9c2 protect, TAG inh, Jurkat NFkB inh)
Cc1ccc(OCC(=O)c2cc(C)n(CC(F)(F)F)c2C)c([N+](=O)[O-])n1	none
COc1ccc2cc3cc(C(=O)NCCc4ccc(OC)c(OC)c4)oc3nc2c1	H9c2 protect 87, TAG inh 67, NR2F2 inh 54 | TAG conf 44
O[C@H]1CN(CC2CCCCC2)[C@@H](c2ccc(Cl)cc2)C[C@@H]1n1cc(-c2ccc(F)cc2)nn1	TAG inh 51 (no result: Gli-Sufu antag, 697 NFkB inh, Jurkat NFkB inh) | TAG conf 64
CC(=O)O[C@H]1C[C@@]2(C)[C@@H](C[C@@H](O)[C@H]3[C@@]4(C)CC[C@@H](O)[C@@H](C)[C@@H]4CC[C@@]32C)/C1=C(\CCC=C(C)C)C(=O)O	TAG inh 61! | TAG conf 56
CC(C)(C)OC(=O)NCCc1ccccc1/C=C/S(=O)(=O)NCc1ccccc1	none (no result: Gli-Sufu antag, 697 NFkB inh, H9c2 protect, TAG inh, Jurkat NFkB inh)
CCN(CC)C(=O)[C@H]1C[C@H](CC(=O)NCCCn2ccnc2)C(=O)N2CCc3c([nH]c4cc(CCC(=O)N(C)C)ccc34)[C@]12C	TAG inh 53 (no result: Jurkat NFkB inh) | TAG conf inactive
O=C(N/N=C/c1ccc(Cl)cc1)c1sccc1OCc1ccc(F)cc1	TAG inh 50 | TAG conf 54
COc1cc2c(cc1[N+](=O)[O-])-c1ccc([N+](=O)[O-])cc1C2=NNC(N)=S	TAG inh 52 (no result: Gli-Sufu antag, 697 NFkB inh, Jurkat NFkB inh, NR2F2 inh) | TAG conf 42
